# Test results taken from PubChem BioAssay (NCATS).
# Results filed as inconclusive are left out. Activity calls are given as the source filed them. Calls come from the whole dose curve; as a rule, active = well fitted cell-killing curve with a large enough effect; inconclusive = small, poorly fitted or top-dose-only effect, or effect the other way; inactive = no such curve, though single readings can be large or run the other way.
# Experiment: Quantitative High-Throughput drug screen in 47 multiple myeloma cell lines against the NCATS MIPE library collection: L363_DSMZ cell viability assay (AID 1918984); note: nearly all actives have a fitted effect of over 40% in size
# Settings: L363 myeloma viability, CellTiter-Glo ATP luminescence, 48 h; series mostly up to 45.8 µM; viability (% of control): at the top concentration
# Description: PI: Beverly A. Mock Ph.D.
# Laboratory of Cancer Biology and Genetics,
# Center for Cancer Research, National Cancer Institute,
# National Institute of Health, Bethesda, Maryland
# Drug resistance and disease progression are common in multiple myeloma (MM) patients, underscoring the need for new therapeutic combinations. […] We hypothesized that effective combinations would reduce MYC expression and enhance p16 activity. […] These preclinical data identify potentially useful drug combinations for evaluation in drug-resistant MM and reveal potential mechanisms of combined drug sensitivity.
# Described herein is the primary MIPE qHTS used to cherrypick compounds. Validated compounds were then further tested for potential synergistic activiy.
# [1] Peat TJ, Gaikwad SM, Dubois W, Gyabaah-Kessie N, Zhang S, Gorjifard S, Phyo Z, Andres M, Hughitt VK, Simpson RM, Miller MA, Girvin AT, Taylor A, Williams D, D'Antonio N, Zhang Y, Rajagopalan A, Flietner E, Wilson K, Zhang X, Shinn P, Klumpp-Thomas C, McKnight C, Itkin Z, Chen L, Kazandijian D, Zhang J, Michalowski AM, Simmons JK, Keats J, Thomas CJ, Mock BA. Drug combinations identified by high-throughput screening promote cell cycle transition and upregulate Smad pathways in myeloma. Cancer Lett. 2023 Aug 1;568:216284. doi: 10.1016/j.canlet.2023.216284. Epub 2023 Jun 24. PMID: 37356470; PMCID: PMC10408729.
# SEQUENCE No. (e.g., 1, 2, 3, etc.); […] (e.g., Cells, Incubation, Reagent, etc.); VALUE and DESCRIPTION.
# 1; Cells; 5 uL; white, solid bottom 1536-well Greiner assay plate.
# 2; Compounds; 23 nL; Kalypsis pin tool (Wako USA) equipped with a 1536-well pin head to transfer to the assay plates.
# 3; Incubation; 48 hours; 37C incubation.
# 4; Reagent;5uL; CellTiter Glo (Promega).
# 5; Detector; 425V; Luminescence; Viewlux PerkinElmer.
# NOTES (numbers refer to Sequence numbers above)
# 1. The cell-based screening methods employed in this study were like those previously published. Briefly, the corresponding myeloma cell lines were screened in 1,536-well plates with 500 cells, 5-uL per well for inhibition of cell viability (assessed by measuring ATP levels with CellTiterGlo).
# 2. NCATS MIPE 4.0 library of approved and investigational drugs were added using the Kalypsis pin tool. Wells treated with DMSO only for 100% viability and media only for 0% viability were used as controls.
# 3. The assay plates were covered and incubated for 48 hours in a 37C, 5% CO2 incubator with controlled humidity.
# 4. After 48 hours, CellTilter-GloTM luminescent substrate mix (Promega) reagent was added to the assay plate and plates we incubated for 5 min at room temperature.
# 5. Signal was measured as median relative luminescence units on a ViewLux (PerkinElmer) multiplate reader.
# [1] Heske CM, Davis MI, Baumgart JT, Wilson K, Gormally MV, Chen L, Zhang X, Ceribelli M, Duveau DY, Guha R, Ferrer M, Arnaldez FI, Ji J, Tran HL, Zhang Y, Mendoza A, Helman LJ, Thomas CJ. Matrix Screen Identifies Synergistic Combination of PARP Inhibitors and Nicotinamide Phosphoribosyltransferase (NAMPT) Inhibitors in Ewing Sarcoma. Clin Cancer Res. 2017 Dec 1;23(23):7301-7311. doi: 10.1158/1078-0432.CCR-17-1121. Epub 2017 Sep 12. PMID: 28899971; PMCID: PMC6636827.
# Potency is the fitted concentration of half-maximal effect.
SMILES,Potency,viability (% of control)
Cc1cccc(-c2[nH]c(C(C)(C)C)nc2-c2ccc3nccnc3c2)n1,1.87 µM (active),–
CCn1cc(C(=O)O)c(=O)c2cc(F)c(N3CCNC(C)C3)c(F)c21 (stereo not given),–,91.2% (inactive)
Clc1ccc(Nc2nnc(Cc3ccncc3)c3ccccc23)cc1,–,90.8% (inactive)
OC(CN1CCC(Cc2ccc(F)cc2)CC1)c1ccc(Cl)cc1 (stereo not given),–,119% (inactive)
CS(=O)(=O)c1ccc(C(=O)Nc2ccc(Cl)c(-c3ccccn3)c2)c(Cl)c1,–,126% (inactive)
c1ccc([C@H]2CN3CCSC3=N2)cc1,–,108% (inactive)
NS(=O)(=O)c1cc2c(cc1Cl)NC=NS2(=O)=O,–,103% (inactive)
O=NN(CCCl)C(=O)NCCCl,–,99.3% (inactive)
O=C1CCc2cc(OCCCCc3nnnn3C3CCCCC3)ccc2N1,–,83.1% (inactive)
COc1ccc(-c2oc3cc(OC)ccc3c2C(=O)c2ccc(C#N)cc2)cc1,3.32 µM (active),–
CNCc1ccc(-c2[nH]c3cc(F)cc4c3c2CCNC4=O)cc1,–,80.6% (inactive)
N[C@@H]1CONC1=O,–,91.1% (inactive)
COc1cc(Nc2ncc3c(n2)-c2ccc(Cl)cc2C(c2c(F)cccc2OC)=NC3)ccc1C(=O)O,–,51.7% (inactive)
COc1ccc(COc2cc3oc(=O)c4cc(C(C)O)ccc4c3cc2OC)cc1 (stereo not given),5.26 µM (active),–
Clc1cccc(Cl)c1NC1=NCCN1,–,91.9% (inactive)
CN(C)c1ccc(Nc2nc(N)n(C(=O)c3c(F)cccc3F)n2)cc1,20.9 µM (active),–
COc1ccc([C@@H]2CC(=O)c3c(O)cc(O[C@@H]4O[C@H](CO[C@@H]5O[C@@H](C)[C@H](O)[C@@H](O)[C@@H]5O)[C@@H](O)[C@H](O)[C@@H]4O)cc3O2)cc1O,–,99.1% (inactive)
Nc1nccc(-c2ccc3noc(-c4ccc(Cl)cc4)c3c2)n1,–,130% (inactive)
NC(=O)c1ccc(-c2nc(-c3ccc4c(c3)OCCO4)c(-c3ccccn3)[nH]2)cc1,20.9 µM (active),–
CS(=O)(=O)c1cccc(CNc2nc(Nc3ccc4c(c3)CCC(=O)N4)ncc2C(F)(F)F)c1,6.62 µM (active),–

SMILES,Potency,viability (% of control)
Cc1cc(SCc2sc(-c3ccc(C(F)(F)F)cc3)nc2C)ccc1OCC(=O)O,–,123% (inactive)
CCc1cncnc1N1CCN(Cc2nc3ccc(C(F)(F)F)cc3[nH]2)CC1,5.26 µM (active),–
Cc1ccc(N(CC2=NCCN2)c2cccc(O)c2)cc1,11.8 µM (active),–
C#Cc1cccc(Nc2ncnc3cc(OCCOC)c(OCCOC)cc23)c1,1.48 µM (active),–
Cc1cnc(Nc2ccc(OCCN3CCCC3)cc2)nc1Nc1cccc(S(=O)(=O)NC(C)(C)C)c1,0.296 µM (active),–
CCCCCCCc1ccc(CCc2cccc(O)c2C(=O)O)cc1,–,124% (inactive)
CC(C)(Sc1ccc(CCN(CCCCC2CCCCC2)C(=O)NC2CCCCC2)cc1)C(=O)O,–,93.3% (inactive)
C[C@]12CC[C@H](O)CC1=CC[C@@H]1[C@H]2CC[C@]2(C)C(c3cccnc3)=CC[C@H]12,–,99.2% [at 23.2 µM] (inactive)
Cc1c(C)c2c(c(C)c1O)CCC(C)(COc1ccc(CC3SC(=O)NC3=O)cc1)O2 (stereo not given),–,47.5% (inactive)
COCC(=O)NCC=Cc1ccc2ncnc(Nc3ccc(Oc4ccc(C)nc4)c(C)c3)c2c1,14.8 µM (active),–
O=C(O)CCc1ccc(NCc2cccc(Oc3ccccc3)c2)cc1,–,69.5% (inactive)
CCCS(=O)(=O)Nc1ccc(F)c(C(=O)c2c[nH]c3ncc(-c4ccc(Cl)cc4)cc23)c1F,–,69.9% (inactive)
CO[C@@H]1[C@H](N(C)C(=O)c2ccccc2)C[C@H]2O[C@]1(C)n1c3ccccc3c3c4c(c5c6ccccc6n2c5c31)C(=O)NC4,1.66 µM (active),–
Nc1nc2ccc(OC(F)(F)F)cc2s1,–,97% (inactive)
Cn1cnc2c(F)c(Nc3ccc(Br)cc3Cl)c(C(=O)NOCCO)cc21,0.833 µM (active),–
O=c1n(CCCN2CCN(c3cccc(Cl)c3)CC2)nc2ccccn12,–,101% (inactive)
CCN(CC)CCCC(C)Nc1ccnc2cc(Cl)ccc12 (stereo not given),0.935 µM (active),–
CCOc1ccc(Cc2cc([C@@H]3O[C@H](CO)[C@@H](O)[C@H](O)[C@@H]3O)ccc2Cl)cc1,18.7 µM (active),–
CNC(=O)c1ccc(N2C(=S)N(c3ccc(C#N)c(C(F)(F)F)c3)C(=O)C2(C)C)cc1F,–,79.6% (inactive)
COc1cc2nccc(Oc3ccc(NC(=O)NC4CC4)c(Cl)c3)c2cc1C(N)=O,–,103% (inactive)
